A selection: hits, their analogues and other compounds. The true share with any hit is near 19%.
IL1B secr inh: qHTS for Inhibitors of Inflammasome Signaling: IL-1-beta AlphaLISA Primary Screen | AID 743279, 2014 | THP-1 LPS/ATP IL-1B secretion, AlphaLISA, 16 h; stronger effect = lower value | 4.7% of 360,000 active | activity change, % at 57.5 µM; in the data active = activity change below about -50%; inconclusive = mostly about -30% to -49%
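Secreted IL-1B measured by AlphaLISA bead assay after 16 h compound exposure of THP-1 cells; compounds (final up to 57.5 uM) added 1 h before LPS (250 ng/mL) and ATP (1.25 mM) stimulation; lower signal means less secretion.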
HT1080 IDH1KD tx: qHTS for induction of synthetic lethality in tumor cells producing 2HG: qHTS for the HT-1080-IDH1KD cell line | HT-1080 IDH1 knockdown viability, ATP luminescence, 48 h | Potency, µM (highest dose often 46.1 µM), most hits filed as cytotoxic | 2% of 360,000 active | AID 686971, 2013
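Viability of IDH1-knockdown HT-1080 fibrosarcoma cells was assessed by CellTiter-Glo after 48 h at 37 °C with titrated compound; concentration-effect curves were classified by fit quality and response size.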
DT40 TDP1 no CPT: qHTS for Inhibitors of human tyrosyl-DNA phosphodiesterase 1 (TDP1): qHTS in cells in absence of CPT; DT40 Tdp1-/- hTDP1 cells, no CPT, ATP luminescence, 48 h; Potency, µM (highest dose often 46.2 µM), usual class: inhibitors; 15% of 420,000 active; AID 686978, 2013; note: nearly all actives have a fitted effect of over 55% in size
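A cellular qHTS used chicken DT40 cells lacking endogenous Tdp1 but carrying stably transfected human TDP1. Compounds were applied without camptothecin, and cell growth kinetics were judged by ATP-dependent luminescence after ≥48 hr.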
HT1080-NT tox: qHTS for induction of synthetic lethality in tumor cells producing 2HG: qHTS for the HT-1080-NT fibrosarcoma cell line | HT-1080-NT fibrosarcoma viability, CellTiter-Glo ATP luminescence, 48 h | Potency, µM (series often up to 46.1 µM), hits mostly cytotoxic | 1.6% of 360,000 active | AID 686970, 2013;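 note: NT is the 2HG producing partner of a matched IDH1 knockdown line; nearly all actives have a fitted effect of over 55% in size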
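A 48-hour cytotoxicity screen used HT-1080-NT cells plated 2 hours before compound delivery. ATP-based CellTiter-Glo luminescence measured viability, normalized to DMSO and no-cell controls.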
TDP1 cell CPT: qHTS for Inhibitors of human tyrosyl-DNA phosphodiesterase 1 (TDP1): qHTS in cells in presence of CPT. chicken DT40 Tdp1-/-;hTDP1 cells + 20 nM CPT, ATP luminescence, 48 h. Potency, µM (series often up to 46.2 µM), usual class: inhibitors. 12% of 420,000 active; note: nearly all actives have a fitted effect of over 55% in size
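Chicken DT40 Tdp1-/- cells stably complemented with human TDP1 were seeded at 400 cells/well in medium containing 20 nM camptothecin, exposed to pin-transferred compounds, and grown at 37 °C for at least 48 hr. Viability was read as ATP luminescence.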
Numbers stand for hits. Unless noted, calls come from the whole dose curve; as a rule, active = well fitted curve in the direction sought with a large enough effect; inconclusive = small, poorly fitted or top-dose-only effect, or another doubt; inactive = no such curve, though single readings can be large; an effect the other way counts as inactive or inconclusive.

Results for Cc1[nH]c2ccccc2c1C(=O)CSc1n[nH]c(N)n1 ?
IL1B secr inh: inactive; HT1080 IDH1KD tx: inactive; DT40 TDP1 no CPT: inactive; HT1080-NT tox: inactive; TDP1 cell CPT: inactive

How did COc1ccc(/C=N/NC(=O)COc2ccc3ccccc3c2)c(C(=O)O)c1OC do in these assays?
IL1B secr inh: inactive; HT1080 IDH1KD tx: inactive; DT40 TDP1 no CPT: inconclusive; HT1080-NT tox: inactive; TDP1 cell CPT: 16µM

Results for CN(C)c1ccc(C=Nc2cncc3ccccc23)cc1 ?
DT40 TDP1 no CPT: inactive; TDP1 cell CPT: inactive

Results for Cc1cccc(NC(=S)NC(=O)c2cccs2)n1 ?
IL1B secr inh: inactive; HT1080 IDH1KD tx: 5.6µM; DT40 TDP1 no CPT: inactive; HT1080-NT tox: 1.3µM; TDP1 cell CPT: inactive

Results for Cc1nc(N/N=C/c2ccccn2)sc1C ?
IL1B secr inh: -101; HT1080 IDH1KD tx: 15µM; DT40 TDP1 no CPT: 1.3µM; HT1080-NT tox: 13µM; TDP1 cell CPT: 1.3µM

Results for O=C(COc1ccccc1)Nc1ccc(-c2nnc(-c3ccco3)o2)cc1 ?
IL1B secr inh: inactive; HT1080 IDH1KD tx: 12µM; DT40 TDP1 no CPT: inactive; HT1080-NT tox: 9.2µM; TDP1 cell CPT: inactive

How did COc1ccccc1OCC(=O)Nc1cccc(N(C)S(C)(=O)=O)c1 do in these assays?
IL1B secr inh: inactive; HT1080 IDH1KD tx: inactive; DT40 TDP1 no CPT: inactive; HT1080-NT tox: inactive; TDP1 cell CPT: inactive

Results for O=C1CC(c2ccco2)CC2=C1C1c3ccccc3C(=O)N1c1ccccc1N2 (stereo unspecified) ?
IL1B secr inh: -94.2; HT1080 IDH1KD tx: inconclusive; DT40 TDP1 no CPT: 23.1µM; HT1080-NT tox: inconclusive; TDP1 cell CPT: inconclusive

How did Cc1ccc2nc(-c3ccc(NC(=O)COc4ccccc4)cc3)sc2c1 do in these assays?
DT40 TDP1 no CPT: inactive; TDP1 cell CPT: inactive

What do the screens show for `NNC(=O)c1ccccc1CO`?
IL1B secr inh: inactive; HT1080 IDH1KD tx: inactive; DT40 TDP1 no CPT: inactive; HT1080-NT tox: inactive; TDP1 cell CPT: inactive

Results for Cc1c(OCc2ccccc2)c(=O)ccn1Cc1ccc(Cl)cc1 ?
IL1B secr inh: inactive; HT1080 IDH1KD tx: inconclusive; DT40 TDP1 no CPT: 16µM; HT1080-NT tox: inconclusive; TDP1 cell CPT: inconclusive

How did CCCCCCCNC(=O)C1(CC2CC(c3cccc(Br)c3)=NO2)CCN(C(=O)CCCCCBr)CC1 (stereo unspecified) do in these assays?
IL1B secr inh: inconclusive; HT1080 IDH1KD tx: inconclusive; DT40 TDP1 no CPT: 26µM; HT1080-NT tox: 16µM; TDP1 cell CPT: 23µM

What do the screens show for `O=C(Nc1cccc(-n2cnnn2)c1)c1cc2ccccc2o1`?
IL1B secr inh: inactive; HT1080 IDH1KD tx: inactive; DT40 TDP1 no CPT: inactive; HT1080-NT tox: inactive; TDP1 cell CPT: inactive

What do the screens show for `COC(=O)C1=CN(c2ccc3c(c2)OCO3)C(N)=C(C#N)C1c1ccccc1` (stereo unspecified)?
IL1B secr inh: inactive; HT1080 IDH1KD tx: 11.6µM; DT40 TDP1 no CPT: 5.8µM; HT1080-NT tox: 18.4µM; TDP1 cell CPT: 5.17µM

Results for C[C@H]1CN([C@@H](C)CO)C(=O)CCCn2nncc2CO[C@H]1CN(C)S(=O)(=O)c1ccccc1F ?
IL1B secr inh: inactive; HT1080 IDH1KD tx: inactive; DT40 TDP1 no CPT: inactive; HT1080-NT tox: inactive; TDP1 cell CPT: inactive

What do the screens show for `Clc1ccc2c(c1)N=C(N1CCNCC1)c1ccccc1N2`?
DT40 TDP1 no CPT: 9.2µM; TDP1 cell CPT: 13µM

What do the screens show for `COc1cccc(N2CCN(C(=O)c3cc(C)oc3C)CC2)c1`?
IL1B secr inh: inactive; HT1080 IDH1KD tx: inconclusive; DT40 TDP1 no CPT: 13µM; HT1080-NT tox: inconclusive; TDP1 cell CPT: 11.6µM

How did Cc1cccc(C)c1NC(=O)CNC(=O)Cc1c[nH]c2ccccc12 do in these assays?
IL1B secr inh: inactive; HT1080 IDH1KD tx: inactive; DT40 TDP1 no CPT: inactive; HT1080-NT tox: inactive; TDP1 cell CPT: inactive

From PubChem BioAssay
